{
  "source": "paper PMC7862700",
  "about": "“An all-to-all approach to the identification of sequence-specific readers for epigenetic DNA modifications on cytosine”",
  "assay_in_all_cases": "DAPPL (digital affinity profiling via proximity ligation, sequencing); 10 mM Tris-HCl pH 7.5, 50 mM NaCl, 1 mM DTT, 4% glycerol, room temperature, 30 min; GST-TFs on glutathione beads, 16-mer random dsDNA library, 0.1% formaldehyde crosslink after washing; high values mean tight binding",
  "key": {"FEV": {"target": "T1, FEV (Homo sapiens, UniProt Q99581 1-238)", "T1 sequence": "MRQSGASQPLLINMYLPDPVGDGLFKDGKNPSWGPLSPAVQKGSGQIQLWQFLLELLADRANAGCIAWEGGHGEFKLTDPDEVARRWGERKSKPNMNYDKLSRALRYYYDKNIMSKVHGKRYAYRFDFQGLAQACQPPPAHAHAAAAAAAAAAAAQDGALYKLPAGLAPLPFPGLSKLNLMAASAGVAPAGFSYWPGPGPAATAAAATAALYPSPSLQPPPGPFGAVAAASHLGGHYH", "conditions": "protein: recombinant; tags: N-terminal GST; dsDNA, one strand shown", "method_in_brief": "(§1)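 Sequencing on an Illumina NextSeq500 followed washing, crosslinking with 0.1% formaldehyde, proximity ligation (BsaI/T4 ligase, 1 h, 37 °C) and PCR amplification of pools that had been incubated for 30 min at room temperature with 200 nmole of a random double-stranded 16-mer DNA library in Tris/NaCl/DTT/glycerol buffer. Each pool held DNA-barcoded human transcription factors, expressed in yeast as GST fusions and captured on glutathione beads, plus a tag-only sample. Binding signal is a hexamer's read frequency for a factor divided by its frequency in the tag-only sample.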"}, "ETV5": {"target": "ETV5 (Homo sapiens, UniProt P41161 1-510)", "sequence (P41161 whole entry)": "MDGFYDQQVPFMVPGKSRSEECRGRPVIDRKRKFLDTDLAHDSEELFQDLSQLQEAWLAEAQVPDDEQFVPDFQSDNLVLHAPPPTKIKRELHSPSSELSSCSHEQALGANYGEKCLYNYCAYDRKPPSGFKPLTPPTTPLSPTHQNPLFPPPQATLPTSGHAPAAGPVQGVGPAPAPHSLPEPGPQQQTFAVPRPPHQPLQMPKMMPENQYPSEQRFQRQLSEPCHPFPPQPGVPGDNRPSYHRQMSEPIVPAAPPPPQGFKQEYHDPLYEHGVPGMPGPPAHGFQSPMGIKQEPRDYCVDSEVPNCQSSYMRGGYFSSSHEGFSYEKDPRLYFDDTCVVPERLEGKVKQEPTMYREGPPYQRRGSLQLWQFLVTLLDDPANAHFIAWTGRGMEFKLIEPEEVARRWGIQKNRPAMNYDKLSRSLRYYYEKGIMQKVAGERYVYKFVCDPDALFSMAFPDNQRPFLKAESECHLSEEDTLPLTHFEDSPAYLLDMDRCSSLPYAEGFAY", "conditions": "protein: recombinant; tags: N-terminal GST; dsDNA, one strand shown", "method_in_brief": "as §1"}, "HSF1": {"target": "HSF1 (Homo sapiens, UniProt Q00613 1-529)", "sequence (Q00613 whole entry)": "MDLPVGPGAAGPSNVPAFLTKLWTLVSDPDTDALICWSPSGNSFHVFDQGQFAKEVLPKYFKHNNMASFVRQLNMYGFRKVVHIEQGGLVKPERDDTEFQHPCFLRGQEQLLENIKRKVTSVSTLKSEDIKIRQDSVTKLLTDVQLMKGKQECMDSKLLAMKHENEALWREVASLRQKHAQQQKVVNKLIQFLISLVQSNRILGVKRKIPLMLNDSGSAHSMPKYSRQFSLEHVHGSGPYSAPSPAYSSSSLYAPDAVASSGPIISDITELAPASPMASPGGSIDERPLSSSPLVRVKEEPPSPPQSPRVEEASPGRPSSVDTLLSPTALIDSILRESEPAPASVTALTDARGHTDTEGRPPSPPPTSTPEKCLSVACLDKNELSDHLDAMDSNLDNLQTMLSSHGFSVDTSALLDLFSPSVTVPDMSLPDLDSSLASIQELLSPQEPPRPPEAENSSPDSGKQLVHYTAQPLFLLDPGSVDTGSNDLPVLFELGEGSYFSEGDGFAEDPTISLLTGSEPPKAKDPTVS", "conditions": "protein: recombinant; tags: N-terminal GST; chain copies: 3; dsDNA, one strand shown", "method_in_brief": "as §1"}, "SPIC": {"target": "T2, SPIC (Homo sapiens, UniProt Q8N5J4 1-248)", "T2 sequence": "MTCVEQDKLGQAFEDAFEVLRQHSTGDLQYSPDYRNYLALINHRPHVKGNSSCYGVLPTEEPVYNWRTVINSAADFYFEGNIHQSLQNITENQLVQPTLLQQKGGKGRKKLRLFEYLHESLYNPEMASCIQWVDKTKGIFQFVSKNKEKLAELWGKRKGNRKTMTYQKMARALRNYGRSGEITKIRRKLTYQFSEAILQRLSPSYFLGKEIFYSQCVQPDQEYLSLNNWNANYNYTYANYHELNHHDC", "conditions": "protein: recombinant; tags: N-terminal GST; dsDNA, one strand shown", "method_in_brief": "as §1"}, "ELF4": {"target": "ELF4 (Homo sapiens, UniProt Q99607 1-663)", "sequence (Q99607 whole entry)": "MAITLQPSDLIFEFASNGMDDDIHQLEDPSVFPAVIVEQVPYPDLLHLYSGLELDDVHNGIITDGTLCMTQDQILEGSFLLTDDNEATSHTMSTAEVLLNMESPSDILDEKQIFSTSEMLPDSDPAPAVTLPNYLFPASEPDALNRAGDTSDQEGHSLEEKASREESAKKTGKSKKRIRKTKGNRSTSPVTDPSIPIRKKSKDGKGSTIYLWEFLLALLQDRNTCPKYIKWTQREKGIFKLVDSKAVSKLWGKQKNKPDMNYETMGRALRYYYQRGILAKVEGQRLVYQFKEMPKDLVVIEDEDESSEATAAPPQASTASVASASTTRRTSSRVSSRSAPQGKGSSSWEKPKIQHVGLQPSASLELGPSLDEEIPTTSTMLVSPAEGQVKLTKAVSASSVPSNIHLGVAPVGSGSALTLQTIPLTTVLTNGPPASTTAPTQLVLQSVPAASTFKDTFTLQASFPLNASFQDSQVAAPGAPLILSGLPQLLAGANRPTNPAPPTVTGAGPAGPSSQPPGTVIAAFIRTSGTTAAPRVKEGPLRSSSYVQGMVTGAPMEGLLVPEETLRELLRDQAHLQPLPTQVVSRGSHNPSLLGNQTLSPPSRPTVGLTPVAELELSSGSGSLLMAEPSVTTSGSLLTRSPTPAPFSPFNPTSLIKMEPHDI", "conditions": "protein: recombinant; tags: N-terminal GST; dsDNA, one strand shown", "method_in_brief": "as §1"}, "ELK4": {"target": "T3, ELK4 (Homo sapiens, UniProt P28324-2 1-405)", "T3 sequence": "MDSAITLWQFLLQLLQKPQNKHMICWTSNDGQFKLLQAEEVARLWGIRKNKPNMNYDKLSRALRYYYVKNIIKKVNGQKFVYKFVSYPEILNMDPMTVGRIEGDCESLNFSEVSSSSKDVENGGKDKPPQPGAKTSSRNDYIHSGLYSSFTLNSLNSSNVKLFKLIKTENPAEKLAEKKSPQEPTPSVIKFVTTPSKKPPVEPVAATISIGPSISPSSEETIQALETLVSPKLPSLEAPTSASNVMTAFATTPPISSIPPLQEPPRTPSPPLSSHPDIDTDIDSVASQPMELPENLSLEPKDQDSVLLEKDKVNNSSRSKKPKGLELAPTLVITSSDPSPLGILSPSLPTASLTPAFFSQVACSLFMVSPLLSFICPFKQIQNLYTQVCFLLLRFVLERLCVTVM", "conditions": "protein: recombinant; tags: N-terminal GST; dsDNA, one strand shown", "method_in_brief": "as §1"}, "ETV2": {"target": "T4, ETV2 (Homo sapiens, UniProt O00321 1-342)", "T4 sequence": "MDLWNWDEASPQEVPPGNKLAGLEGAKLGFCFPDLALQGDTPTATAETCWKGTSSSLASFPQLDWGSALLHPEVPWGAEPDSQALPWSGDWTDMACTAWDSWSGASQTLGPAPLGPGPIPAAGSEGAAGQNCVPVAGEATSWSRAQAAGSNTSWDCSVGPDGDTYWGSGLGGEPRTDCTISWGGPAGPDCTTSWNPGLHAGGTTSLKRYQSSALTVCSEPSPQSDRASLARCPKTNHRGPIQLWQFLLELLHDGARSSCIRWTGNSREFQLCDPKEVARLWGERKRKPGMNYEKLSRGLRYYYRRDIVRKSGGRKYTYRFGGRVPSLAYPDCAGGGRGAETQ", "conditions": "protein: recombinant; tags: N-terminal GST; dsDNA, one strand shown", "method_in_brief": "as §1"}, "ELF3": {"target": "T5, ELF3 (Homo sapiens, UniProt P78545 1-371)", "T5 sequence": "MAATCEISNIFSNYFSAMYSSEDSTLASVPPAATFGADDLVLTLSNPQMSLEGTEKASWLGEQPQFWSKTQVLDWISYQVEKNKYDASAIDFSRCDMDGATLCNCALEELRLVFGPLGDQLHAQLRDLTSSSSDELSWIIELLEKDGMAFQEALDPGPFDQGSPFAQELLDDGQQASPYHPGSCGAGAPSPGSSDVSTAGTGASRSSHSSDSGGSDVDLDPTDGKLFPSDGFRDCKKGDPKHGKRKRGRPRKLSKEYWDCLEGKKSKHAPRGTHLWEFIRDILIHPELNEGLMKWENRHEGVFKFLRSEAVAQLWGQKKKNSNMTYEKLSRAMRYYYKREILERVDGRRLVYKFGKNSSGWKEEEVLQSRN", "conditions": "protein: recombinant; tags: N-terminal GST; dsDNA, one strand shown", "method_in_brief": "as §1"}, "CRX": {"target": "CRX (Homo sapiens, UniProt O43186 1-299)", "sequence (O43186 whole entry)": "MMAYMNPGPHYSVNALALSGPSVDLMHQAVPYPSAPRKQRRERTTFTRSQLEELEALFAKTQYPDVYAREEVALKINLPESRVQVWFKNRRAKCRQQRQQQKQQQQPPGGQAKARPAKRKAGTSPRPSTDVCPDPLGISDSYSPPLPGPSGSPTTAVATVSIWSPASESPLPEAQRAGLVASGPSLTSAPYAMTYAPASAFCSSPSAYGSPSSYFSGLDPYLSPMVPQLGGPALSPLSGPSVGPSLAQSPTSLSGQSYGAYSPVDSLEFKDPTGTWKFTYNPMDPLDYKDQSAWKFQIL", "conditions": "protein: recombinant; tags: N-terminal GST; dsDNA, one strand shown", "method_in_brief": "as §1"}, "ETV1": {"target": "ETV1 (Homo sapiens, UniProt P50549 1-477)", "sequence (P50549 whole entry)": "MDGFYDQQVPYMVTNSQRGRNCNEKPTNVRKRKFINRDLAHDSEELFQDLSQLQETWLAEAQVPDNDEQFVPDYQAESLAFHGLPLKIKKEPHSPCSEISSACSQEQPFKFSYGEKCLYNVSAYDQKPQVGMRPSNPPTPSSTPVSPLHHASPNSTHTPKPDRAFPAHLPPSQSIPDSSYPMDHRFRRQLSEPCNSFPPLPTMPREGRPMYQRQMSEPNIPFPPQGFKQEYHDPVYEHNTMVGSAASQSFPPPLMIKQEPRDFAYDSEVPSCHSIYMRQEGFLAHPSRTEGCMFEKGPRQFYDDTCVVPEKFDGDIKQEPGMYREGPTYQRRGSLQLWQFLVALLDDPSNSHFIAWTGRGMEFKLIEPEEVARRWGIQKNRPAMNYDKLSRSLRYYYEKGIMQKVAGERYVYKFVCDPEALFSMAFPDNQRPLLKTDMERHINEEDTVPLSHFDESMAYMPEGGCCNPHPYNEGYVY", "conditions": "protein: recombinant; tags: N-terminal GST; dsDNA, one strand shown", "method_in_brief": "as §1"}},
  "data": [
    {"sequence": "TAGCTT", "values": [
      {"measurement": "binding signal", "setting": "FEV", "value": "1.2 fold enrichment (6-mer frequency, TF over GST control)"},
      {"measurement": "binding signal", "setting": "ETV5", "value": "1.31 fold enrichment (6-mer frequency, TF over GST control)"},
      {"measurement": "binding signal", "setting": "HSF1", "value": "1.4 fold enrichment (6-mer frequency, TF over GST control)"},
      {"measurement": "binding signal", "setting": "SPIC", "value": "1.28 fold enrichment (6-mer frequency, TF over GST control)"},
      {"measurement": "binding signal", "setting": "ELF4", "value": "1.1 fold enrichment (6-mer frequency, TF over GST control)"},
      {"measurement": "binding signal", "setting": "ELK4", "value": "1.21 fold enrichment (6-mer frequency, TF over GST control)"},
      {"measurement": "binding signal", "setting": "ETV2", "value": "1.15 fold enrichment (6-mer frequency, TF over GST control)"},
      {"measurement": "binding signal", "setting": "ELF3", "value": "1.33 fold enrichment (6-mer frequency, TF over GST control)"},
      {"measurement": "binding signal", "setting": "CRX", "value": "1.83 fold enrichment (6-mer frequency, TF over GST control)"},
      {"measurement": "binding signal", "setting": "ETV1", "value": "1.2 fold enrichment (6-mer frequency, TF over GST control)"}
    ]}
  ]
}
